Structures are written as SMILES. Records with an inconclusive call do not appear. Entries that show only a call come without a potency. Values without a mark were called inactive. Activity calls are given as the source filed them. Calls follow the shape of the full dose curve.
Potency is read from the fitted curve at half-maximal effect.

This test can be described thus: qHTS assay to identify small molecule antagonists of the estrogen receptor alpha (ER-alpha) signaling pathway using the BG1 cell line (AID 743080).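 Also: BG1 cells stimulated with 17beta-estradiol alongside compound; nearly all actives have a fitted effect of over 25% in size.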 The following applies: BG1Luc4E2 ERE-luciferase antagonist mode, luminescence; series mostly up to 70.3 µM. The source says: National Center for Advancing Translational Sciences [NCATS]
NIH Chemical Genomics Center [NCGC]
U.S. Environmental Protection Agency [EPA]
National Institutes of Environmental Health Sciences [NIEHS]
National Toxicology Program [NTP]
U.S. Food and Drug Administration [FDA]
Estrogen receptor (ER), a nuclear hormone receptor, plays an important role in development, metabolic homeostasis and reproduction. Endocrine disrupting chemicals (EDCs) and their interactions with steroid hormone receptors like ER causes disruption of normal endocrine function. Therefore, it is important to understand the effect of environmental chemicals on the ER signaling pathway. To identify ER antagonists, BG1-Luc-4E2 cell line (provided by Dr. Michael Denison from University of California) has been used to screen the Tox21 10K compound library. BG1Luc4E2 cell line endogenously expresses full-length ER-alpha and is stably transfected with a plasmid containing four estrogen responsive elements (ERE) upstream of a luciferase reporter gene.
Tox21 Assay Protocol Summary:
BG1-Luc-4E2 cells were cultured in phenol red free assay medium containing 10% charcoal stripped FBS for 5 days before the assay was performed. The cells were dispensed at 4,000 cells/4 uL of assay medium per well into white wall/solid-bottom 1536-well plates using a Multidrop Combi (ThermoFisher Scientific, Waltham, MA) dispenser. The assay plates were incubated at a 37C and 5% CO2 for 24 h, and then 23 nL of compounds dissolved in DMSO, positive controls or DMSO only was transferred to the assay plate using a Pintool station (Kalypsys, San Diego, CA), followed by addition of 1 uL of 17beta-estradiol in assay medium using a Flying Reagent Dispenser (Aurora Discovery, San Diego, CA). After the plates were incubated at 37 C and 5% CO2 for 21.5 h, 1 uL of CellTiter-Fluor reagent (Promega, Madison, WI) of measuring cytotoxicity was added using Flying Reagent Dispenser (FRD) to each well. The assay plates were incubated at 37 C and 5% CO2 for additional 30 min and the fluorescence intensity was quantified by a ViewLux plate reader (PerkinElmer, Shelton, CT). For measuring luciferase reporter gene activity, 4 uL of ONE-Glo reagent (Promega) was added to each plate using an FRD and luminescence was quantified by a ViewLux plate reader after 30 min incubation at room temperature.
On the technique in general: qHTS replaces the single test concentration by a dilution series.
Take `CNCCCC1c2ccccc2C=Cc2ccccc21`: the Potency result was “inactive”. For the compound `OCCSc1ccccc1`, the Potency entry was “inactive”. Still for that read-out and setting: the same measure for `CC(C)CCCCCCOC(=O)CCCCC(=O)OCCCCCCC(C)C`: “inactive”; for `Nc1ccc(S(=O)(=O)O)c(N)c1`: “inactive”; for `C/C=C/C=C/CCCCCCCO`: “inactive”.

`NC(=O)Cn1c(=O)cc(CCN2CCN(c3nccc4sccc34)CC2)c2ccc(F)cc21`: the Potency entry is “inactive”. For `Cc1nc2ccccc2s1`, the Potency result was “inactive”. On the same count and under the same terms, the same measure for `CC(=O)Oc1ccc(C(=C2CCCCC2)c2ccc(OC(C)=O)cc2)cc1`: “inactive”; for `O=S(=O)(c1ccccc1)c1ccc(Cl)cc1`: 68600 nM (active). With `[O]=[Bi]`, the activity change, negative = inhibition was 3.19% [at 8.47 µM]. Regarding `CCCc1c(OCCCOc2ccc(OCC(=O)O)cc2)ccc(C(C)=O)c1O`, the Potency result is “inactive”. On the same count and under the same terms, the result for `O=Cc1c(Cl)cccc1Cl` reads “inactive”. As to `c1cc[c]([Bi]([c]2ccccc2)[c]2ccccc2)cc1`, the Potency entry is “inactive”.

For the compound `CC(C)(C)C(=O)C(Oc1ccc(Cl)cc1)n1ccnc1` (stereo not given), the Potency result is “inactive”. Same read-out and setting: the same measure for `CCCCC(CC)C(=O)OCCOCCOCCOCCOC(=O)C(CC)CCCC` (stereo not given): “inactive”; for `CCC(C(=O)OCCN(CC)CC)c1ccccc1` (stereo not given): “inactive”. The same measure, in the same setting: the same measure for `CCOC(=N)CC(=O)OCC`: “inactive”; for `CC(C)C(=O)O`: “inactive”. As to `CCCCCC=CCC=CCCCCCCCC(=O)OCC`, the Potency entry was “inactive”.

Consider `COc1cc2[nH]c(=O)[nH]c(=O)c2cc1OC`, for which the Potency entry is “inactive”. In the case of `COC(=O)[C@@H]1CC2=CC(=O)CC[C@]2(C)[C@@]23O[C@@H]2C[C@@]2(C)[C@@H](CC[C@@]24CCC(=O)O4)[C@H]13`, the Potency entry is “inactive”. Same read-out and setting: the same measure for `COC(=O)CC(=O)C(C)(C)C`: “inactive”. Same read-out and setting: the result for `Nc1nc(Cl)nc2c1ncn2[C@@H]1O[C@H](CO)[C@@H](O)[C@@H]1F` reads 3760 nM (active); that for `CCCOc1ccc(S(=O)(=O)N2CCN(CC)CC2)cc1-c1nc2c(CC)n(Cc3ccccn3)nc2c(=O)[nH]1`, “inactive”; that for `CC1=CC(O)CC(C)(C)C1` (stereo not given), “inactive”. Same read-out and setting: the result for `O=C(CCCN1CCN(c2ccc(F)cc2)CC1)NC1c2ccccc2CSc2ccccc21` (stereo not given) reads “inactive”; that for `Nc1ccc(Cl)cc1[N+](=O)[O-]`, “inactive”. With `CN1C(=O)CC(C)(c2ccccc2)C1=O` (stereo not given), the Potency entry was “inactive”. Still for that read-out and setting: the result for `CCCCC(CC)COC(=O)COc1ccc(Cl)cc1C` (stereo not given) reads “inactive”. With `CC(CCc1ccc2c(c1)OCO2)NN` (stereo not given), the Potency entry was “inactive”. As to `Nc1ccc(S(=O)(=O)O)cc1`, the Potency entry was “inactive”. On to `CO/N=C1\CN(c2nc3c(cc2F)c(=O)c(C(=O)O)cn3C2CC2)CC1CN` (stereo not given), for which the Potency result is “inactive”. Turning to `Brc1cc(-c2ccc(Br)c(Br)c2Br)cc(Br)c1Br`, the Potency entry was “inactive”. For the compound `CO[Si](C)(OC)OC`, the Potency entry is “inactive”. `CC(CCO)CCc1ccccc1` (stereo not given): the Potency entry is “inactive”. The same measure, in the same setting: the same measure for `CC(N)CN` (stereo not given): “inactive”; for `CC1=C(/C=C/C(C)=C\C=C\C(C)=C\C(=O)O)C(C)(C)CCC1`: 243 nM (active); for `Cc1nccn1-c1ccc(Sc2cccc(C3(C(N)=O)CCOCC3)c2)cc1`: 1930 nM (active). Same read-out and setting: the same measure for `Nc1ccc(C(=O)OCCCOC(=O)c2ccc(N)cc2)cc1`: “inactive”; for `CC(C)(CCl)c1ccccc1`: “inactive”.

(Values after PubChem BioAssay (Tox21).)
